This is a sample that favours compounds with a hit; in the whole collection about 11% have one here.
JMJD2A Tudor inh: inhibitors of human JMJD2A Tudor domain. AlphaScreen JMJD2A-Tudor / H3K4me3 peptide binding. 390,000 compounds, 4.4% hits. O75164. Potency, µM (doses to about 114 µM), usual class: inhibitors. AID 504339; also: nearly all actives have a fitted effect of over 50% in size
G9a inh: G9a (human) methyltransferase inhibition. Q96KQ7. G9a H3K9 monomethylation, AlphaScreen, 2 h. Potency, µM (highest dose often 102 µM), most hits filed as inhibitors. 350,000 compounds, 8.8% hits. AID 504332; also: nearly all actives have a fitted effect of over 75% in size
Target sequence (Q96KQ7 913-1193 limits assumed): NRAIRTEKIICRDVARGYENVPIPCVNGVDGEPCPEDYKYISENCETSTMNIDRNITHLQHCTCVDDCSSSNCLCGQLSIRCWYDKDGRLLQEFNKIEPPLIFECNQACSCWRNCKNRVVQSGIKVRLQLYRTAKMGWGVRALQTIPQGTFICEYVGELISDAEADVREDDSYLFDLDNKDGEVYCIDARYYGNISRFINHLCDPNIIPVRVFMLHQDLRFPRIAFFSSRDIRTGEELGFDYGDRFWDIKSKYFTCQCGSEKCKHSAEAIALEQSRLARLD
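AlphaScreen read-out: biotin-H3K9 peptide (500 nM) methylation by 20 nM enzyme with 20 uM SAM, 2 h at room temperature after 15 min compound preincubation; anti-monomethyl H3K9 antibody plus donor/acceptor beads, 10 min dark.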
BAZ2B block: blocks human BAZ2B; Q9UIF8; AlphaScreen BAZ2B-H3K14Ac peptide displacement; Potency, µM (highest dose often 114 µM), most hits filed as inhibitors; 360,000 compounds, 4.4% hits; also: nearly all actives have a fitted effect of over 60% in size
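Protein-peptide AlphaScreen: BAZ2B 50 nM, b-H3K14Ac 50 nM, 1x PBS pH 7.4 + 0.01% Tween-20. Preincubation 30 min RT; cpd 30 min RT (top 110 uM); beads 20 min RT, light-protected.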
HP1b chromo inh: HP1-beta chromodomain-methylated histone interaction inhibition; AlphaScreen HP1-beta / biotin-H3K9me3 peptide binding; P83916; 390,000 compounds, 0.56% hits; Potency, µM (highest dose often 114 µM), most hits filed as inhibitors; also: nearly all actives have a fitted effect of over 70% in size
Target sequence (P83916 whole entry, looked up): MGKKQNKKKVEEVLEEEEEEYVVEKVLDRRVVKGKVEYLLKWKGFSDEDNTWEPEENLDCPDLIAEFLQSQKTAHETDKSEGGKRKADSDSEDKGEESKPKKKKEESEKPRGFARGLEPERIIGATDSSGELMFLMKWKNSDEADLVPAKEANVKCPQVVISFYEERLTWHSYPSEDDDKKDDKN
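Compound inhibition of the preformed complex between 50 nM HP1-beta and 50 nM biotinylated H3K9me3 peptide was read by AlphaScreen. Buffer was PBS pH 7.4 with 0.01% Tween-20. Incubations ran 30 min at room temperature, with 10 ug/mL donor/acceptor beads.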
L3MBTL1 block: blocks human L3MBTL1 | Potency, µM (top dose mostly 57.1 µM), usual class: inhibitors | Q9Y468 | AlphaScreen L3MBTL1–H3K9me1 peptide binding | AID 485360 | 230,000 compounds, 0.66% hits; also: nearly all actives have a fitted effect of over 60% in size
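First, the protein-peptide complex forms for 30 min at room temperature (L3MBTL1 50 nM, biotinylated H3K9me1 peptide 75 nM). Next, compounds are pin-transferred and incubated 30 min. Finally, AlphaScreen beads are added and read after 30 min.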
Each line names hits and unclear results; the compound was inactive in the other large screens; ! = not confirmed by another sample. Calls follow the shape of the dose curve; as a rule, active = well fitted inhibition curve with a large enough effect; inconclusive = small, poorly fitted or top-dose-only effect; inactive = no such curve, though single readings can be large or run the other way.

O=C(O)c1cccc2c1C(=O)c1ccccc1C2=O	G9a inh inconclusive (no result: BAZ2B block)
CC1=C(C(=O)OCc2ccccc2)C(c2ccccc2Cl)NC(=O)N1CCCC(=O)O (stereo unspecified)	none
O=C(Nc1ccc(Cl)c(Cl)c1)c1ccc(Cl)c(Cl)c1	none
Cc1ccc2nc(N(CCCN(C)C)C(=O)c3ccc(S(=O)(=O)N4CCc5ccccc5C4)cc3)sc2c1	JMJD2A Tudor inh inconclusive, G9a inh 71µM, BAZ2B block inconclusive, HP1b chromo inh inconclusive (no result: L3MBTL1 block)
CCN(CCCNC(=O)CSc1cc(=O)n(CC)c2ccccc12)c1cccc(C)c1	JMJD2A Tudor inh 32µM, G9a inh inconclusive, BAZ2B block 22µM, HP1b chromo inh inconclusive (no result: L3MBTL1 block)
Cc1cc(SCC(=O)Nc2ncc(Cl)cc2Cl)nc2ccccc12	none
CCc1ccccc1NNC(=O)c1cc(C)on1	G9a inh 3.16µM
O=C1CC(=O)c2c1cccc2[N+](=O)[O-]	G9a inh 10µM, BAZ2B block 50µM (no result: JMJD2A Tudor inh, HP1b chromo inh, L3MBTL1 block)
COc1cccc(CNC(=O)CCc2c(C)c3cc4c(C)coc4c(C)c3oc2=O)c1	JMJD2A Tudor inh inconclusive (no result: L3MBTL1 block)
N#Cc1ccc(C(=O)NCc2ccc3c(c2)CCN3C(=O)c2ccc(F)cc2)cc1	none (no result: L3MBTL1 block)
COc1ccccc1C(=O)Nc1ccc(C(=O)OCc2cc(=O)n3c4c(sc3n2)CCCC4)cc1	JMJD2A Tudor inh inconclusive, BAZ2B block inconclusive (no result: L3MBTL1 block)
CC(C(=O)Nc1ncc([N+](=O)[O-])s1)N1C(=O)c2ccccc2S1(=O)=O (stereo unspecified)	JMJD2A Tudor inh 20µM, G9a inh 11µM
CN(CC(=O)Nc1ccccc1N1CCOCC1)S(=O)(=O)c1ccc(F)cc1	none
C=CCSc1nc2c(sc3nc(C)cc(C)c32)c(=O)[nH]1	G9a inh 45µM
CC(C)(C)NC(=O)CN(Cc1ccc2c(c1)OCO2)C(=O)CNS(=O)(=O)c1ccccc1	JMJD2A Tudor inh 79µM (no result: L3MBTL1 block)
CC(C)(C)NC(=O)NC(=O)COC(=O)CNS(=O)(=O)/C=C/c1ccccc1	none
C=CCn1c(CCc2cc(C(C)(C)C)c(O)c(C(C)(C)C)c2)n[nH]c1=S	JMJD2A Tudor inh inconclusive, G9a inh 2µM
CCCCn1nnc(NC(=O)Cc2ccc(Cl)cc2)n1	none (no result: L3MBTL1 block)
CCc1ccccc1N1CC(c2nnc(NC(=O)c3ccco3)s2)CC1=O (stereo unspecified)	none (no result: L3MBTL1 block)
C/C(=N\N=c1/sc2ccccc2n1C)c1ccccn1	JMJD2A Tudor inh inconclusive
CCC(Sc1ccc2nnc(-c3ccc(OC)c(OC)c3)n2n1)C(=O)O (stereo unspecified)	G9a inh 7.94µM (no result: L3MBTL1 block)
CC(C)(C)C1CCc2c(sc(NC(=O)c3ccncc3)c2C(N)=O)C1 (stereo unspecified)	none
Cn1cnc(C(=O)N2CCc3ccccc3C2)c1C(=O)N1CCc2ccccc2C1	JMJD2A Tudor inh 16µM, HP1b chromo inh inconclusive (no result: G9a inh, BAZ2B block)
O=C(CN1C(=O)CC(c2ccccc2)=Nc2ccccc21)Nc1ccc(Br)cc1	none (no result: L3MBTL1 block)
CCN(CC)c1nn2c(=O)c(C(=O)NCc3ccc(OC)cc3OC)cnc2s1	none (no result: L3MBTL1 block)
CCn1ccnc1CN(C)C(=O)C1CCC(=O)N(Cc2cccc(F)c2)C1 (stereo unspecified)	none (no result: L3MBTL1 block)
COc1ccccc1NC(=O)CSc1sc2c(O)cc(=O)[nH]c2c1C#N	JMJD2A Tudor inh inconclusive, G9a inh 8.9µM, BAZ2B block inconclusive (no result: L3MBTL1 block)
COCC(C)NCc1ccc(OC)c(Br)c1 (stereo unspecified)	JMJD2A Tudor inh 18µM, G9a inh inconclusive, BAZ2B block 50µM, HP1b chromo inh inconclusive
COCCn1c(C)cc(C(=O)CSc2cc(C)c3ccc(OC)cc3n2)c1C	JMJD2A Tudor inh inconclusive, G9a inh 71µM
COc1ccc(CCNC(=O)c2csc3c2CCCCC3)c(OC)c1	none (no result: L3MBTL1 block)
Cc1cccc(NC(=S)NC(=O)/C=C/c2ccco2)c1	JMJD2A Tudor inh inconclusive, G9a inh 25.1µM, BAZ2B block 44.7µM, HP1b chromo inh inconclusive
Nc1c(Cl)cc2c(c1Oc1ccccc1)C(=O)c1ccccc1C2=O	G9a inh 10µM, BAZ2B block inconclusive (no result: L3MBTL1 block)
CC(=O)Nc1ccc(SCC(=O)Nc2oc(C)c3c(C)n[nH]c(=O)c23)cc1	G9a inh 50.1µM
CCOc1cc(-c2sc(Nc3ccccc3)n[n+]2C)ccc1OC	G9a inh 45µM, BAZ2B block inconclusive
CCOC(=O)c1c(NC(=O)C2CCCO2)sc(C)c1C (stereo unspecified)	none
Cc1cc(S(=O)(=O)NCc2ccco2)c(C)cc1Cl	G9a inh 45µM, BAZ2B block inconclusive (no result: L3MBTL1 block)
Cn1c(=O)c2c(nc(SCC(=O)O)n2Cc2cc3c(cc2Cl)OCO3)n(C)c1=O	JMJD2A Tudor inh 45µM, G9a inh inconclusive, BAZ2B block inconclusive (no result: L3MBTL1 block)

Bioassay records as filed in PubChem BioAssay.
